Activity calls are given as the source filed them. How the source made its calls: active means hit-call score of the fitted dose curve at least 0.9, where 1 is the maximum; inactive means score below 0.9.
Tests used:
[1] = read-out: Macrophage colony-stimulating factor (MCSF), CSF1 (gene 1435); experiment: BSK_hDFCGF_MCSF: BioMAP Diversity Plus: hDFCGF Assay for Macrophage colony-stimulating factor (MCSF) Biomarker Activity (AID 2283060); settings: primary human foreskin fibroblasts; actives raise or lower the signal
Method in brief: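 M-CSF levels read by ELISA at 24 h post-dosing in human skin fibroblasts. Parallel cultures stained with SRB assessed cytotoxicity at the same time point; response fitted in both directions against the DMSO baseline.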

[2] = BSK_hDFCGF_SRB: Viability Assessment in the BioMAP Diversity Plus: hDFCGF Assay (AID 2283061); settings: primary human foreskin fibroblasts;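 further: cells exposed to compound for 24 h before the read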
Method in brief: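 Viability was read as total protein: after 10% TCA fixation, wells were stained with 0.1% sulforhodamine B and read at 560 nm. Primary human foreskin fibroblasts were dosed for 24 h, with bidirectional fitting versus DMSO.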

[3] = read-out: TIMP metallopeptidase inhibitor 1 (TIMP1), TIMP1 (gene 7076); experiment: BSK_hDFCGF_TIMP1: BioMAP Diversity Plus: hDFCGF Assay for TIMP metallopeptidase inhibitor 1 (TIMP1) Biomarker Activity (AID 2283062); settings: primary human foreskin fibroblasts; actives raise or lower the signal
Method in brief: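 TIMP-1 measured by ELISA 24 h after chemical dosing of primary human skin fibroblasts, with gain or loss fitted relative to DMSO. Parallel SRB staining (560 nm) monitored overt cytotoxicity.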

[4] = read-out: Monokine induced gamma interferon (MIG), CXCL9 (gene 4283); experiment: BSK_hDFCGF_MIG: BioMAP Diversity Plus: hDFCGF Assay for Monokine induced gamma interferon (MIG) Biomarker Activity (AID 2283063); settings: primary human foreskin fibroblasts; actives raise or lower the signal
Method in brief: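 Human primary foreskin fibroblasts in the hDFCGF system, exposed to test chemical for 24 h; MIG measured by ELISA. Bidirectional curve fitting against DMSO negative control as activity baseline.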

[5] = read-out: Matrix Metallopeptidase 1 (MMP1), MMP1 (gene 4312); experiment: BSK_hDFCGF_MMP1: BioMAP Diversity Plus: hDFCGF Assay for Matrix Metallopeptidase 1 (MMP1) Biomarker Activity (AID 2283064); settings: primary human foreskin fibroblasts; actives raise or lower the signal
Method in brief: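 hDFCGF primary fibroblasts (human foreskin); chemical added; 24 h; MMP1 by ELISA; bidirectional fit vs DMSO.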

[6] = read-out: Vascular cell adhesion molecule 1 (VCAM1), VCAM1 (gene 7412); experiment: BSK_hDFCGF_VCAM1: BioMAP Diversity Plus: hDFCGF Assay for Vascular cell adhesion molecule 1 (VCAM1) Biomarker Activity (AID 2283065); settings: primary human foreskin fibroblasts; actives raise or lower the signal;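 on AC50: VCAM-1 protein level quantified by ELISA after 24 h chemical exposure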
Method in brief: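 ELISA readout of VCAM-1 on human dermal fibroblast primary cultures, 24 h after chemical exposure. Gain or loss of signal fitted in both directions against DMSO baseline.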

[7] = read-out: Plasminogen activator inhibitor-1 (PAI1), SERPINE1 (gene 5054); experiment: BSK_hDFCGF_PAI1: BioMAP Diversity Plus: hDFCGF Assay for Plasminogen activator inhibitor-1 (PAI1) Biomarker Activity (AID 2283066); settings: primary human foreskin fibroblasts; actives raise or lower the signal
Method in brief: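 Human foreskin fibroblast primary cells, 24 h chemical exposure; PAI-1 measured by ELISA. Bidirectional fitting relative to DMSO; parallel cultures stained with SRB for total protein to flag overt cytotoxicity.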

[8] = read-out: Intercellular Adhesion Molecule 1 (ICAM1), ICAM1 (gene 3383); experiment: BSK_KF3CT_ICAM1: BioMAP Diversity Plus: KF3CT Assay for Intercellular Adhesion Molecule 1 (ICAM1) Biomarker Activity (AID 2283067); settings: primary human keratinocytes with fibroblasts; actives raise or lower the signal
Method in brief: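 Cell-surface ICAM-1 was measured by ELISA 24 h after dosing primary human skin keratinocytes co-cultured with fibroblasts. Parallel SRB staining tracked overt cytotoxicity. Gain or loss of signal was fitted relative to DMSO.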

[9] = read-out: Interferon-gamma inducible Protein 10 (IP10), CXCL10 (gene 3627); experiment: BSK_KF3CT_IP10: BioMAP Diversity Plus: KF3CT Assay for Interferon-gamma inducible Protein 10 (IP10) Biomarker Activity (AID 2283068); settings: primary human keratinocytes with fibroblasts; actives raise or lower the signal
Method in brief: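 Signal is secreted/surface IP-10 by ELISA in a human primary skin co-culture of keratinocytes and foreskin fibroblasts, taken 24 h post-dosing; DMSO served as negative control.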

[10] = BSK_KF3CT_SRB: Viability Assessment in the BioMAP Diversity Plus: KF3CT Assay (AID 2283069); settings: primary human keratinocytes with fibroblasts;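 further: total protein by sulforhodamine B staining as a cytotoxicity measure; read 24 h after compound addition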
Method in brief: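 Keratinocytes co-cultured with foreskin fibroblasts (human primary); chemical added, 24 h; fix 10% TCA, stain 0.1% SRB, A560. Bidirectional fit vs DMSO.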

[11] = read-out: Interleukin-1 alpha (IL1a), IL1A (gene 3552); experiment: BSK_KF3CT_IL1a: BioMAP Diversity Plus: KF3CT Assay for Interleukin-1 alpha (IL1a) Biomarker Activity (AID 2283070); settings: primary human keratinocytes with fibroblasts; actives raise or lower the signal
Method in brief: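 Chemicals were dosed onto co-cultured human keratinocytes and foreskin fibroblasts, IL-1a was quantified by ELISA at 24 h, and activity was fitted in both directions relative to DMSO controls.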

[12] = read-out: TIMP metallopeptidase inhibitor 2 (TIMP2), TIMP2 (gene 7077); experiment: BSK_KF3CT_TIMP2: BioMAP Diversity Plus: KF3CT Assay for TIMP metallopeptidase inhibitor 2 (TIMP2) Biomarker Activity (AID 2283071); settings: primary human keratinocytes with fibroblasts; actives raise or lower the signal
Method in brief: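 Co-culture of human primary keratinocytes and foreskin fibroblasts, measured 24 h after chemical dosing. TIMP-2 quantified by ELISA and fitted in both directions relative to DMSO. Cytotoxicity checked in parallel cultures by SRB total-protein staining.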

[13] = read-out: Transforming growth factor beta 1 (TGFb1), TGFB1 (gene 7040); experiment: BSK_KF3CT_TGFb1: BioMAP Diversity Plus: KF3CT Assay for Transforming growth factor beta 1 (TGFb1) Biomarker Activity (AID 2283072); settings: primary human keratinocytes with fibroblasts; actives raise or lower the signal
Method in brief: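 Human keratinocyte/foreskin fibroblast co-culture; TGF-b1 measured by ELISA 24 h after dosing, fitted bidirectionally versus DMSO. Cytotoxicity checked in parallel cultures by total protein (SRB staining, 560 nm).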

[14] = read-out: C-C motif chemokine 2 (Homo sapiens) (UniProt P13500); experiment: BSK_KF3CT_MCP1: BioMAP Diversity Plus: KF3CT Assay for Monocyte Chemoattractant Protein 1 (MCP1/CCL2) Biomarker Activity (AID 2283073); settings: primary human keratinocytes with fibroblasts; actives raise or lower the signal
Method in brief: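 ELISA read-out of MCP-1, 24 h post-dose, in primary human skin keratinocytes co-cultured with fibroblasts. Parallel SRB staining monitors cytotoxicity; changes fitted both directions relative to DMSO.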

[15] = read-out: Matrix Metallopeptidase 9 (MMP9), MMP9 (gene 4318); experiment: BSK_KF3CT_MMP9: BioMAP Diversity Plus: KF3CT Assay for Matrix Metallopeptidase 9 (MMP9) Biomarker Activity (AID 2283074); settings: primary human keratinocytes with fibroblasts; actives raise or lower the signal;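 on AC50: MMP9 protein level quantified by ELISA in the co-culture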
Method in brief: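 Human keratinocyte/foreskin fibroblast co-culture; compound added; 24 h; MMP-9 by ELISA; bidirectional fit vs DMSO baseline.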

[16] = read-out: urokinase plasminogen activator (uPA), PLAU (gene 5328); experiment: BSK_KF3CT_uPA: BioMAP Diversity Plus: KF3CT Assay for urokinase plasminogen activator (uPA) Biomarker Activity (AID 2283075); settings: primary human keratinocytes with fibroblasts; actives raise or lower the signal
Method in brief: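 ELISA readout of uPA, analyzed for signal gain or loss relative to DMSO, from a human primary keratinocyte–foreskin fibroblast co-culture measured 24 h after chemical treatment.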

CD40, CD40 (gene 958) = experiment: BSK_LPS_CD40: BioMAP Diversity Plus: LPS Assay for CD40 Biomarker Activity (AID 2283076); settings: primary human HUVEC with PBMC; actives raise or lower the signal
Method in brief: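 In the LPS system of human endothelial cells with peripheral blood mononuclear cells, CD40 levels were read by ELISA 24 h post-treatment. Signal changes in either direction were fitted against the DMSO baseline, with parallel SRB protein staining.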

[17] = read-out: E-selectin (Homo sapiens) (UniProt P16581); experiment: BSK_LPS_Eselectin: BioMAP Diversity Plus: LPS Assay for Eselectin Biomarker Activity (AID 2283077); settings: primary human HUVEC with PBMC; actives raise or lower the signal
Method in brief: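 E-selectin ELISA on LPS-stimulated endothelial cell/PBMC co-cultures, read 24 h post-treatment; gains and losses fitted against DMSO. Parallel SRB staining (0.1% SRB after 10% TCA fixation, 560 nm) flags overt cytotoxicity.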

[18] = BSK_LPS_SRB: Viability Assessment in the BioMAP Diversity Plus: LPS Assay (AID 2283079); settings: primary human HUVEC with PBMC;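 further: total protein by sulforhodamine B absorbance as a cytotoxicity measure; measured one day after compound addition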
Method in brief: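 SRB viability endpoint: cells fixed with 10% TCA, stained with 0.1% SRB, read at 560 nm, 24 h post-dose. HUVEC/PBMC co-culture; signal change in either direction scored relative to DMSO.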

Sequence of E-selectin (Homo sapiens) (P16581 whole entry, looked up): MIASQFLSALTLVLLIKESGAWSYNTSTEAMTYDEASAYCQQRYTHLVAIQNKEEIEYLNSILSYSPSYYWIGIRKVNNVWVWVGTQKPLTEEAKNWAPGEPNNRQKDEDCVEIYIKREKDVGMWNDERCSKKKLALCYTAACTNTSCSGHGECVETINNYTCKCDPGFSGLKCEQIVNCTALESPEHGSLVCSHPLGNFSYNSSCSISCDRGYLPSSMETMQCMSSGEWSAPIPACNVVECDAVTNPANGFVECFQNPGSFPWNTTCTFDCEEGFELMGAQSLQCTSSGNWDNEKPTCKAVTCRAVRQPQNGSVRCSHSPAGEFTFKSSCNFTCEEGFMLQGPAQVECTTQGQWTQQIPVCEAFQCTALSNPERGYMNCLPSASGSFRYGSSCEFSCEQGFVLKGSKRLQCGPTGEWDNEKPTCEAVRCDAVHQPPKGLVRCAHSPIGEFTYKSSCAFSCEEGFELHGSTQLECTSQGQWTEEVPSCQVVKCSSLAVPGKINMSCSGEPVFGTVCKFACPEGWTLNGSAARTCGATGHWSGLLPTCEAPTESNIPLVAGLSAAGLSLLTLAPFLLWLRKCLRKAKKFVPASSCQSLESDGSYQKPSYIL

O=P(O)(O)CCCl
outcome [1]: inactive
outcome [2]: inactive
outcome [3]: inactive
outcome [4]: inactive
outcome [5]: inactive
outcome [6]: inactive
outcome [7]: inactive
outcome [8]: inactive
outcome [9]: inactive
outcome [10]: inactive
outcome [11]: inactive
outcome [12]: inactive
outcome [13]: inactive
outcome [14]: inactive
outcome [15]: inactive
outcome [16]: inactive
outcome (CD40, CD40 (gene 958)): inactive
outcome [17]: inactive
outcome [18]: inactive

CSC(=O)c1c(C(F)F)nc(C(F)(F)F)c(C(=O)SC)c1CC(C)C
AC50 [1]: 11.4 µM (active)
outcome [2]: inactive
outcome [3]: inactive
outcome [4]: inactive
AC50 [5]: 4.27 µM (active)
AC50 [6]: 13.4 µM (active)
AC50 [7]: 26.9 µM (active)
outcome [8]: inactive
outcome [9]: inactive
outcome [10]: inactive
outcome [11]: inactive
outcome [12]: inactive
outcome [13]: inactive
outcome [14]: inactive
outcome [15]: inactive
outcome [16]: inactive
AC50 (CD40, CD40 (gene 958)): 16.3 µM (active)
AC50 [17]: 5.05 µM (active)
AC50 [18]: 26.3 µM (active)

COC(=O)N(C(=O)N1CO[C@@]2(C(=O)OC)Cc3cc(Cl)ccc3C2=N1)c1ccc(OC(F)(F)F)cc1
outcome [1]: inactive
AC50 [2]: 3.65 µM (active)
outcome [3]: inactive
outcome [4]: inactive
outcome [5]: inactive
outcome [6]: inactive
AC50 [7]: 5.54 µM (active)
outcome [8]: inactive
AC50 [9]: 13.3 µM (active)
outcome [10]: inactive
outcome [11]: inactive
outcome [12]: inactive
outcome [13]: inactive
outcome [14]: inactive
AC50 [15]: 3.16 µM (active)
outcome [16]: inactive
AC50 (CD40, CD40 (gene 958)): 12.4 µM (active)
outcome [17]: inactive
AC50 [18]: 5.89 µM (active)

O=c1n(Cl)c(=O)n(Cl)c(=O)n1Cl
outcome [1]: inactive
outcome [2]: inactive
outcome [3]: inactive
outcome [4]: inactive
outcome [5]: inactive
outcome [6]: inactive
outcome [7]: inactive
outcome [8]: inactive
outcome [9]: inactive
outcome [10]: inactive
outcome [11]: inactive
outcome [12]: inactive
outcome [13]: inactive
outcome [14]: inactive
outcome [15]: inactive
outcome [16]: inactive
outcome (CD40, CD40 (gene 958)): inactive
outcome [17]: inactive
outcome [18]: inactive

COc1ccc(-c2ccccc2)cc1NNC(=O)OC(C)C
outcome [1]: inactive
outcome [2]: inactive
outcome [3]: inactive
outcome [4]: inactive
outcome [5]: inactive
outcome [6]: inactive
outcome [7]: inactive
outcome [8]: inactive
outcome [9]: inactive
outcome [10]: inactive
outcome [11]: inactive
outcome [12]: inactive
outcome [13]: inactive
outcome [14]: inactive
outcome [15]: inactive
outcome [16]: inactive
outcome (CD40, CD40 (gene 958)): inactive
outcome [17]: inactive
outcome [18]: inactive

CCN(CC)c1nc(C)cc(OP(=S)(OC)OC)n1
AC50 [1]: 14.6 µM (active)
outcome [2]: inactive
outcome [3]: inactive
outcome [4]: inactive
AC50 [5]: 4.09 µM (active)
AC50 [6]: 27 µM (active)
AC50 [7]: 11.3 µM (active)
outcome [8]: inactive
outcome [9]: inactive
outcome [10]: inactive
outcome [11]: inactive
outcome [12]: inactive
outcome [13]: inactive
outcome [14]: inactive
outcome [15]: inactive
outcome [16]: inactive
AC50 (CD40, CD40 (gene 958)): 19.5 µM (active)
outcome [17]: inactive
outcome [18]: inactive

Cc1c(COC(=O)[C@@H]2[C@H](/C=C(\Cl)C(F)(F)F)C2(C)C)cccc1-c1ccccc1
AC50 [1]: 3.97 µM (active)
outcome [2]: inactive
outcome [3]: inactive
outcome [4]: inactive
AC50 [5]: 3.23 µM (active)
outcome [6]: inactive
outcome [7]: inactive
outcome [8]: inactive
outcome [9]: inactive
outcome [10]: inactive
outcome [11]: inactive
outcome [12]: inactive
outcome [13]: inactive
outcome [14]: inactive
outcome [15]: inactive
outcome [16]: inactive
outcome (CD40, CD40 (gene 958)): inactive
outcome [17]: inactive
outcome [18]: inactive

From PubChem BioAssay (EPA / NIEHS)
